Hits are enriched below; roughly 1.8% of the tested compounds scored in any of these assays.
PME-1 primary = blocks human protein phosphatase methylesterase 1; inhibition, % at 5.9 µM; Q9Y570; AID 2130; 320,000 tested, 0.53% active; recombinant PME-1, FP-Rh probe fluorescence polarization;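 active = inhibition above the campaign mean of all compounds plus 3 SD, cut at about 26% in these data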;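 also: competitive labeling of PME-1 active site by serine hydrolase directed probe; 0% = PME-1 with DMSO and 100% = wells lacking PME-1 enzyme; inhibitors block probe labeling so polarization falls and inhibition rises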
LYPLA2 counter = blocks human lysophospholipase 2, a PME1 counter-screen | recombinant LYPLA2, FP-Rh probe fluorescence polarization | 320,000 tested, 0.38% active | O95372 | inhibition, % at 5.9 µM;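 active = inhibition above the screen-wide mean plus 3 SD, limit set per campaign, cut at about 26% in these data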;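 also: 0% = LYPLA2 with DMSO and 100% = wells lacking LYPLA2 enzyme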
Target sequence (O95372 whole entry, looked up): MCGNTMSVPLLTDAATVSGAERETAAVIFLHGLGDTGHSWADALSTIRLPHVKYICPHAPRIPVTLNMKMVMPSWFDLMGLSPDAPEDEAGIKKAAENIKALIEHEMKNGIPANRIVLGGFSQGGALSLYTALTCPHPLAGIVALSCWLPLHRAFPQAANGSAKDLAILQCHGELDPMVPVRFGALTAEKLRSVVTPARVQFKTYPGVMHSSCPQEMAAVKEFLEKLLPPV
Fam108B inh = counter-screen for RBBP9 inhibitors: inhibitors of mouse Fam108B; 300,000 tested, 0.33% active; AID 1947; recombinant Fam108B, FP-Rh probe fluorescence polarization; inhibition, % at 9.51 µM;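 active = inhibition above the screen mean inhibition plus 3 SD, computed separately per campaign, cut at about 18% in these data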;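 also: inhibitors lower polarization as less probe binds the enzyme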
LYPLA1 inh = counter-screen for PME1 inhibitors: inhibitors of human LYPLA1 | recombinant LYPLA1, FP-Rh probe fluorescence polarization | 320,000 tested, 0.16% active | inhibition, % at 5.9 µM;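 active = inhibition above the mean of all tested compounds plus 3 SD, set per campaign, cut at about 14% in these data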;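 also: inhibitors block serine hydrolase probe labeling of LYPLA1 so polarization falls; 0% = enzyme with DMSO and 100% = wells lacking LYPLA1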
Target sequence (O75608 whole entry, looked up): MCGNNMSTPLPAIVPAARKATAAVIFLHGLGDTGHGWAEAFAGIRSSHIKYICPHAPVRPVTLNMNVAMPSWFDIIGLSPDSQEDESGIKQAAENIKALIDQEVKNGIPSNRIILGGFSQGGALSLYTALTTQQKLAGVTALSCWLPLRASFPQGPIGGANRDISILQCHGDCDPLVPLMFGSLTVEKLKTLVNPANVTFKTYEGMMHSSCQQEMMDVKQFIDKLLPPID
GSTO1 counter = blocks human GSTO1 in RBBP9 counter-screen. P78417. recombinant GSTO1, activity-based probe fluorescence polarization. inhibition, % at 5.96 µM. 300,000 tested, 1.1% active;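 active = inhibition above the campaign mean inhibition plus 3 SD, cut at about 35% in these data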;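 also: 0% = GSTO1-1 with DMSO and 100% = wells lacking GSTO1-1 enzyme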
Target sequence (P78417 whole entry, looked up): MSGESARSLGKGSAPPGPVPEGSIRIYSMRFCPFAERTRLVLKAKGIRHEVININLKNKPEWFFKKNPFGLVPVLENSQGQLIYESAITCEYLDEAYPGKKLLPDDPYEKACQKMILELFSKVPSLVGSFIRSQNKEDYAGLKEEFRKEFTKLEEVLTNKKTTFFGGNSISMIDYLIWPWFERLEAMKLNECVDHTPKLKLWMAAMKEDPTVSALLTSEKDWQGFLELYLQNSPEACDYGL
PAD4 inh = PAD4 (human) enzyme inhibition; recombinant PAD4, RCA probe fluorescence polarization; inhibition, % at 6.36 µM; 330,000 tested, 0.41% active; AID 485272;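 active = percent inhibition above a cutoff equal to the mean of all tested compounds plus 3 SD, cut at about 15% in these data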;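 also: 0% = PAD4 with RCA probe and DMSO and 100% = probe without PAD4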
Fam108b confirm = confirmation of mouse Fam108b serine hydrolase inhibitors; shares compounds with Fam108B inh; recombinant Fam108b, FP-Rh probe fluorescence polarization; inhibition, % at 9.51 µM; 930 tested, 44% active;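 active = inhibition above a limit from the primary screen, the mean over all compounds plus 3 SD, cut at about 19% in these data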;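 also: 0% = median of active Fam108b wells and 100% = catalytically dead S170A mutant; inhibitors free the probe so polarization falls as inhibition rises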
Fam108b ABPP HTS = inhibits mouse Fam108b in gel-based ABPP. shares compounds with Fam108B inh. inhibition, % at 20 µM. 260 tested, 44% active. AID 588649. recombinant Fam108b, fluorophosphonate probe; in the data active = inhibition above about 40%
GSTO1 confirm = GSTO1 (human) inhibition, confirmation; inhibition, % at 5.96 µM; 2,400 tested, 54% active; shares compounds with GSTO1 counter; recombinant GSTO1, probe fluorescence polarization;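 active = inhibition above the primary screen's cutoff, its mean inhibition plus 3 SD, cut at about 35% in these data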;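 also: loss of polarization as inhibitors block binding of rhodamine sulfonate ester activity probe; 0% = GSTO1 with DMSO and 100% = wells lacking GSTO1 enzyme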
LYPLA1 conf = counter-screen for PME1 inhibitors: confirmation of human LYPLA1 inhibitors. inhibition, % at 5.9 µM. shares compounds with LYPLA1 inh. 480 tested, 69% active. recombinant LYPLA1, FP-Rh probe fluorescence polarization;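 active = mean inhibition across replicates above the hit cutoff set in the primary screen, cut at about 15% in these data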;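 also: loss of FP-Rh probe labeling of LYPLA1 seen as lower polarization; 0% = LYPLA1 with DMSO and 100% = wells lacking LYPLA1 enzyme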
LYPLA2 confirm = LYPLA2 (human) inhibition, confirmation counter-screen | shares compounds with LYPLA2 counter | recombinant LYPLA2, FP-Rh probe fluorescence polarization | inhibition, % at 5.9 µM | 1,100 tested, 72% active | AID 2232;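 active = mean inhibition across replicates above the hit cutoff set in the primary screen, cut at about 26% in these data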;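 also: blocked labeling of the enzyme by serine hydrolase FP-Rh probe lowers polarization; 0% = enzyme with DMSO and 100% = wells lacking LYPLA2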
PAD4 FP conf = PAD4 (human) inhibition, confirmed; shares compounds with PAD4 inh; recombinant PAD4, RCA probe fluorescence polarization; inhibition, % at 6.36 µM; 1,200 tested, 28% active; AID 488796;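 active = mean inhibition across replicates above the hit cutoff set by the earlier primary screen, cut at about 15% in these data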;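 also: inhibitors block active-site labeling by the probe so polarization falls; 0% = PAD4 with probe and DMSO and 100% = probe without PAD4 enzyme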
* hit, by the source's call; x = not tested or not shown.

SMILES	PME-1 primary	LYPLA2 counter	Fam108B inh	LYPLA1 inh	GSTO1 counter	PAD4 inh	Fam108b confirm	others
O=c1[nH]c(O)c(/C=C2/C=CC(c3cc(Cl)ccc3Cl)=N2)c(=O)[nH]1	5.7	5.2	27.1*	4.6	23.4	-2.6	20.1*
CCCCCn1c(=O)c(C(=O)Nc2nc(CC(=O)OCC)cs2)c(O)c2ccccc21	-3.0	-3.1	4.0	-4.7	8.8	0.8	x
COC1=CC(=O)O[C@@H](/C=C/c2ccccc2)C1	-0.9	2.8	-6.9	0.6	-0.5	-3.7	x
CCn1ccnc1CN1CCCC(C(=O)c2cc(F)ccc2OC)C1 (stereo not drawn)	5.8	1.2	-4.8	3.4	3.0	-1.0	x
CC(C)(C)NC(=O)CN1CCCN(C(=O)COc2ccc(Cl)c3ccccc23)CC1	-0.3	2.2	x	-0.4	x	-3.7	x
NC(N)=N/N=C/c1ccc(N(c2ccccc2)c2ccccc2)cc1	15.9	8.1	19.1*	3.1	9.5	1.5	18.9*
CCOc1cccc(OCC)c2c(C)[n+](CC3CCCO3)c(C)c1-2 (stereo not drawn)	4.8	-1.6	4.6	3.3	28.6	14.8*	x	PAD4 FP conf=-5.7
CN(C)c1cccc2c(C#N)ccc(N(C)C)c12	0.4	-1.5	0.4	1.5	-0.8	-4.8	x
Cc1nn(C)c(C)c1P(=S)(c1c(C)nn(C)c1C)N(C)C	0.7	2.0	-0.4	2.0	-1.9	-2.2	x
CCOc1ccc2c(c1)c(C(C)=O)c(C)n2Cc1ccco1	3.2	3.2	2.5	-1.3	3.9	-3.0	x
COc1ccc(-c2cc(=O)oc3c(C)c(OC(C)C(=O)N4C[C@H]5C[C@@H](C4)c4cccc(=O)n4C5)ccc23)cc1 (stereo partly drawn)	21.0	5.3	-4.7	0.3	-8.8	-2.3	x
COc1cc(C(c2c(C)[nH]n(-c3ccccc3)c2=O)c2c(C)[nH]n(-c3ccccc3)c2=O)cc(OC)c1OC	5.6	6.0	-0.8	2.7	79.2*	69.5*	x	PAD4 FP conf=3.5
CN(C)c1ccc(/C=C/C=C/c2sc3ccccc3[n+]2C)cc1	-39.7	-42.7	-14.7	-22.8	-7.8	-6.7	x
C[n+]1c2ccccc2nc2ccc(NCCO)cc21	71.0*	62.9*	72.2*	69.8*	68.8*	84.4*	41.9*	Fam108b ABPP HTS=0.0;GSTO1 confirm=45.6*;LYPLA1 conf=62.9*;LYPLA2 confirm=48.4*
COc1ccccc1[As](=O)(O)CC(O)COc1ccc(Cl)cc1Cl (stereo not drawn)	-15.1	-1.9	-4.4	-5.6	-45.2	-1.8	x
O=C1C(=O)c2ccccc2-c2ccccc21	36.6*	85.4*	63.7*	82.8*	90.0*	81.8*	65.1*	Fam108b ABPP HTS=15.0;GSTO1 confirm=93.5*;LYPLA1 conf=85.5*;LYPLA2 confirm=90.2*;PAD4 FP conf=75.7*
CC(C)COC(=O)c1ccccc1C(=O)OCC(C)C	1.8	0.9	0.5	0.9	2.1	-0.1	x
COc1cccc(C(=O)C2CN(C)CC2c2ccc(Cl)cc2)c1 (stereo not drawn)	1.0	9.4	8.8	6.0	11.4	-1.4	x
Oc1c(Cl)c(Cl)c(Cl)c(Cl)c1Cl	18.7	28.1*	-3.3	9.2	-16.9	0.4	x	LYPLA2 confirm=34.3*
C/C(=N\NC(=O)c1ccccc1O)c1c(O)n(Cc2ccccc2)c(=O)[nH]c1=O	3.7	6.6	21.1*	-3.3	23.4	-3.0	81.6*	Fam108b ABPP HTS=0.0
CC(C)OCCCNC(=O)c1c(N)n(Cc2cccs2)c2nc3ccccc3nc12	22.4	12.0	18.8*	0.9	60.1*	52.2*	6.8	GSTO1 confirm=-7.7;PAD4 FP conf=1.8
COc1ccc(OC)c(N2C(=O)NC(=O)/C(=C/c3ccc([N+](=O)[O-])s3)C2=O)c1	-0.4	5.3	46.2*	1.1	23.9	-11.3	8.3
COc1ccc(OC)c(N2C(=O)/C(=C/c3ccco3)C(=O)NC2=S)c1	38.6*	30.4*	81.5*	-13.3	-2.1	-4.4	14.2	LYPLA2 confirm=-11.1
CN1CCN(c2ccc(F)cc2N)CC1	0.1	4.8	-1.4	-0.5	17.5	4.9	x
CC(=O)c1ccc2c(c1)C1C(Cl)C(Sc3ccccc3[N+](=O)[O-])CC1C(c1ccccc1)N2 (stereo not drawn)	70.1*	-10.5	37.8*	-22.4	7.0	-9.2	-5.8
SMILES	PME-1 primary	LYPLA2 counter	Fam108B inh	LYPLA1 inh	GSTO1 counter	PAD4 inh	Fam108b confirm	others
CN1C(=O)N(C)C(=O)C2(Cc3cc([N+](=O)[O-])ccc3N(C)C2c2ccccc2)C1=O (stereo not drawn)	-6.1	3.1	-0.1	1.2	-4.0	-0.1	x
CC1Oc2cc3c(-c4c(O)cc(O)c5c(O)c6c(cc45)OC(C)C(C)C6=O)c(O)cc(O)c3c(O)c2C(=O)C1C (stereo not drawn)	27.8*	16.9	40.6*	5.2	72.5*	-6.7	37.2*	Fam108b ABPP HTS=35.0;GSTO1 confirm=59.7*
C/C(=N\NC(=O)c1ccccc1O)c1c(O)n(C2CCCCC2)c(=O)[nH]c1=O	-13.0	6.5	19.4*	1.0	4.4	-3.7	21.0*
CC(=NCCN1CCOCC1)c1c(O)n(Cc2ccccc2)c(=O)[nH]c1=O	5.3	-1.7	-2.2	-2.3	-1.7	-0.5	x
CN1CC(C(=O)c2cccc(C(F)(F)F)c2)C(c2ccc(Cl)cc2)C1 (stereo not drawn)	9.5	5.7	20.3*	-0.4	5.6	1.2	-12.3
CCCC(C)C1(CC)C(=O)NC(=Nc2ccc(F)cc2)NC1=O (stereo not drawn)	0.6	-3.8	-0.9	3.3	3.6	-9.5	x
CCN1/C(=C\C=C\C2=[N+](CC)c3ccccc3C2(C)C)C(C)(C)c2ccccc21	-243.1	-339.0	-372.6	-160.4	-351.7	145.3*	x	PAD4 FP conf=100.6*
Cc1nc2c(=O)n(C)c(=O)nc-2n(C)n1	36.3*	88.5*	66.4*	87.6*	97.7*	76.7*	81.6*	Fam108b ABPP HTS=5.0;GSTO1 confirm=96.2*;LYPLA1 conf=82.5*;LYPLA2 confirm=95.2*;PAD4 FP conf=69.4*
CCn1cc(CN2CCCC(C(=O)c3sccc3C)C2)cn1 (stereo not drawn)	-4.6	2.9	5.3	3.2	-4.2	-3.1	x

Source: PubChem BioAssay (The Scripps Research Institute Molecular Screening Center)
